FECH inh: inhibitors of human ferrochelatase, primary screen, biochemical, purified FECH, Ni-mesoporphyrin absorbance; Ferrochelatase, mitochondrial (Homo sapiens), P22830; Ni-mesoporphyrin absorbance 550 nm; calls only at 10 µM (by protocol); 20,000 tested, 3.3% active; AID 1671448, 2021;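 active means enzyme reaction rate more than 3 SD below the solvent-only control wells on the same plate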;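 further: lower slope than DMSO wells means FECH inhibition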
Target sequence (P22830 whole entry, looked up): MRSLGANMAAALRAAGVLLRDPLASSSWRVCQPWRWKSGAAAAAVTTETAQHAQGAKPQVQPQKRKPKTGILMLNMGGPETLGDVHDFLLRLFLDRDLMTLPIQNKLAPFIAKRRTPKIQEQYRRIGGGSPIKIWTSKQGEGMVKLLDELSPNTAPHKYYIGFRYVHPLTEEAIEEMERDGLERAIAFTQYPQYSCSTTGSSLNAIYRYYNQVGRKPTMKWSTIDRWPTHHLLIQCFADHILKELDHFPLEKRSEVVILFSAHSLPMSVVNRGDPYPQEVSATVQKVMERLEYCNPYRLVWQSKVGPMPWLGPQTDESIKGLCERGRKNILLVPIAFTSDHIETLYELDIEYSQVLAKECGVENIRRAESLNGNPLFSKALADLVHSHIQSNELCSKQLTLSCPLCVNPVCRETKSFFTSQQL
Calls only; – = inactive; + = active, no number. This excerpt belongs to a sample that is enriched for hits.

SMILES	FECH inh
CSc1nc(NCCC2=CCCCC2)c(C#N)c(-c2ccc(C)cc2)n1	–
Cc1ccccc1S(=O)(=O)NCc1nc2cccnc2n1CC(C)C	–
CCc1c(C)nc2ncnn2c1Sc1ccc(NS(=O)(=O)c2ccc(OC)c(OC)c2)cc1	–
Cn1c(=O)c(C(=O)Nc2ccccc2Br)nc2ccccc21	–
Clc1nc(-c2ccccc2CN2CCOCC2)ns1	–
Cc1ccc(-c2nc3cccnc3n2CCNS(=O)(=O)c2ccc(C(C)C)cc2)cc1	–
CCc1ccc(C2=C(C)C(=O)N(CC(=O)NCc3cccs3)S2(=O)=O)cc1	–
CCOc1ccc(-c2nc(SCC(=O)NCC3CCCO3)n3[nH]c(=O)cc3n2)cc1 (configuration not stated)	–
CCNc1nc(Nc2ccc(F)cc2)c2cnn(-c3ccccc3)c2n1	–
COc1ccccc1C(=O)Nc1cccc(OCc2cc(=O)n3ccc(C)cc3n2)c1	+
O=C(CN1CCN(Cc2ccc(F)cc2Cl)S1(=O)=O)NCc1ccccc1Cl	+
COc1ccccc1N1CCN(S(=O)(=O)c2cc(N3C(=O)CCS3(=O)=O)ccc2C)CC1	–
COc1ccc(S(=O)(=O)N2CCN(Cc3nc4cccnc4n3-c3ccc(F)cc3)CC2)cc1	–
COc1ccc(Cl)cc1CN(C)Cc1ncccc1C(=O)O	–
CCOc1ccccc1NC(=O)CN1CCCN(Cc2ccc(OC)cc2)S1(=O)=O	–
Cc1nc2c(c(N3CCN(Cc4nccn4C)CC3)n1)CCNCC2	–
COc1ccc(CNS(=O)(=O)c2cc(C(=O)N3CCCC3)cs2)cc1	–
CCc1ccc2c(c1)-c1ccccc1S(=O)(=O)N2CC(=O)Nc1ccc2c(c1)OCO2	–
Cn1ccnc1C(NC(=O)c1nc2ccccc2[nH]c1=O)C1CC1 (configuration not stated)	–
O=S(=O)(NCCn1c(-c2ccccc2)nc2cccnc21)c1ccc(Cl)cc1	–
CC(C)CCNC(=O)c1nc[nH]c1C(=O)NCc1cccc(C(F)(F)F)c1	–
CN(C)CC1(O)CCCN(C(=O)CCCc2cn[nH]c2)C1 (configuration not stated)	–
COc1cccc(-c2cc(N3CCN(C(=O)Nc4ccc(C)cc4C)CC3)ncn2)c1	–
O=c1cc(CNc2cccc(Cl)c2)nc2nc(NCc3ccccc3)[nH]n12	–
Nc1nc(CCCNC(=O)c2ccccc2C2CCNC2)cs1 (configuration not stated)	–
SMILES	FECH inh
CCCn1c(CNS(C)(=O)=O)nc2cccnc21	–
CCCc1nc(N2CCC(NS(C)(=O)=O)CC2)c2cnn(C)c2n1	–
Cc1ccc(S(=O)(=O)N2CCN(c3nc(C)cc(N(C)C)n3)CC2)c(C)c1	–
COc1ccccc1NC(=O)C1CCN(c2ccc(-c3ccc(C)cc3)nn2)CC1	–
CN(C)C(=O)c1ccc(-c2ccc(COCCN)cc2)cc1	+
CC(C)(C)NS(=O)(=O)c1cc(C(=O)N2CCCCC2)cs1	+
Cc1ccc(C(=O)Nc2nc3n(n2)C(c2ccccc2Cl)C=C(c2ccc(Cl)cc2)N3)cc1 (configuration not stated)	–
CCN(CC)S(=O)(=O)c1ccc2c(c1)nc(CN1CCN(S(=O)(=O)N(C)C)CC1)n2C	–
CC(=O)c1ccc(NS(=O)(=O)c2cc(N3C(=O)CCS3(=O)=O)ccc2C)cc1	–
CCS(=O)(=O)N1CCN(c2cc(-c3cccc(C)c3)ncn2)CC1	+
Cc1ccc(CN2CCCN(CC(=O)Nc3ccc(F)cc3)S2(=O)=O)cc1	–
Clc1ccccc1CCNc1ncnc2oc3c(c12)CCCC3	+
CCc1ccc(N2C(=O)N(Cc3cc(F)cc(F)c3)c3ccccc3S2(=O)=O)cc1	+
Cc1cc(NC(=O)CC(C)(C)C)n(-c2ncnc3c2cnn3-c2cccc(Cl)c2)n1	–
Cc1cccc(CN2CCCN(CC(=O)Nc3ccc(F)cc3)S2(=O)=O)c1	+
Cc1ccc(CC(=O)NCCn2c(-c3ccccc3)nc3cccnc32)cc1	–
CCn1ncnc1CN1CCCC2(CCN(C(=O)OCC(C)(C)C)C2)C1 (configuration not stated)	–
COc1cccc(Cn2c(CNC(=O)c3ccc(Br)o3)nc3cccnc32)c1	–
O=C(CN1CCN(Cc2ccc(F)cc2Cl)S1(=O)=O)Nc1cccc(F)c1	–
O=C(NC1CC(=O)N(CCc2ccccc2)C1)c1cccc(-n2cnnc2)c1 (configuration not stated)	–
CCCc1cc(=O)n2[nH]c(CNc3cc(Cl)ccc3C)nc2n1	+
Clc1ccc(Nc2nc(NC3CCCCCC3)nc3c2cnn3-c2ccccc2)cc1	–
COc1ccccc1NC(=O)CN1CCCN(Cc2cccc(F)c2)S1(=O)=O	–
CC(C)OCCCNc1nc(Nc2ccc(Cl)cc2)c2cnn(-c3ccccc3)c2n1	+
O=C1CCS(=O)(=O)N1c1ccc(S(=O)(=O)NC2CC2)cc1	+
SMILES	FECH inh
CCCc1nc2nc(CC)[nH]n2c(=O)c1N	–
Cc1cccc(NC(=O)CN2CCCN(Cc3ccccc3)S2(=O)=O)c1	–
Cc1ccc(-n2c(CN3CCN(S(=O)(=O)c4ccc(C(C)C)cc4)CC3)nc3cccnc32)cc1	–
Cc1ccc(S(=O)(=O)N(Cc2nc3nc(C)c(Cl)c(C)n3n2)c2ccccc2)cc1	–
Cc1ccc(N2C(=O)CCS2(=O)=O)cc1S(=O)(=O)N1CCN(c2ccccc2F)CC1	+
Cc1[nH]cnc1-c1nccn1-c1cccc(N2CCNC2=O)c1	–
CC(=O)c1ccc(S(=O)(=O)NCc2nc3cccnc3n2C2CC2)cc1	–
CC(C)NC(=O)[C@@H]1C[C@H](N)CN1C(=O)c1ccc(CN2CCCCCC2)cc1	–
O=C(NC1CCCCC1)c1nc[nH]c1C(=O)NC1CCCCNC1=O (configuration not stated)	–
CNC(=O)c1ccc(OC)c(-c2ccc3c(c2)OCCO3)c1	–
CC1(C)Cc2cc(CNC(=O)CC3C(=O)NCCN3C3CCCC3)ccc2O1 (configuration not stated)	–
COc1ccccc1-c1nc(Cn2c(=O)c3cnc(-c4cccnc4)nc3n(C)c2=O)c(C)o1	–
O=C1CC(C(=O)Nc2ccc(Cl)cc2)N=C(N2CCCCC2)N1 (configuration not stated)	–
CCN(CC)CCNc1nc(Nc2ccc(OC)cc2)c2cnn(-c3ccccc3)c2n1	–
CN(Cc1ncc[nH]1)C(=O)COc1ccc(F)cc1	–
Cc1ccc(C(N)=O)c(N2CCC(O)(CO)CC2)n1	–
CCOC(=O)c1cccnc1-c1cccc(C(=O)O)c1	–
C=CCn1cc(CNC(C)C2=CCCCC2)c(C)n1 (configuration not stated)	–

Screens deposited in PubChem by Corson Lab, School of Medicine, Indiana University.
